Results: PubChem BioAssay (NCATS)
Results filed as inconclusive are left out. Activity calls are given as the source filed them. Calls follow the shape of the dose curve; as a rule, active = well fitted inhibition curve with a large enough effect; inconclusive = small, poorly fitted or top-dose-only effect; inactive = flat fitted curve, though single readings scatter.

Experiments:
[1] = tested on: CRL-7250; test: Cytotoxic Profiling of Annotated Libraries Using Quantitative High-Throughput Screening (AID 1296008); settings: Five cell lines viability, CellTiter-Glo ATP luminescence, 48-72 h; max response: active compounds read low; also: potency is read from the fitted curve at half-maximal effect; as to max response: % is scaled to controls: 0 for no effect and ±100 for the full control effect
Summary of the method: (§1)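 Cytotoxicity was measured as CellTiter-Glo ATP luminescence, read after 10 min at room temperature. Compound treatment of the cells lasted 48 or 72 hr at 37 degrees Celsius in a qHTS format.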

[2] = tested on: HEK293; test: as above; settings: Five cell lines viability, CellTiter-Glo ATP luminescence, 48-72 h; max response: active compounds read low
Summary of the method: as §1

[3] = tested on: KB-3-1; test: as above; settings: Five cell lines viability, CellTiter-Glo ATP luminescence, 48-72 h; max response: active compounds read low
Summary of the method: as §1

[4] = tested on: NIH3T3; test: as above; settings: Five cell lines viability, CellTiter-Glo ATP luminescence, 48-72 h; max response: active compounds read low
Summary of the method: as §1

[5] = tested on: TAB113; test: qHTS profiling for inhibitors of Plasmodium falciparum proliferation (AID 504749); also: potency is read from the fitted curve at half-maximal effect; settings: P. falciparum in erythrocytes, SYBR Green DNA, 72 h; series mostly up to 28.7 µM
Summary of the method: (§2)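 In a 72 h erythrocytic culture (37 C, humidified, 5% CO2) at 2.5% hematocrit and 0.3% starting parasitemia, compounds were tested; SYBR Green I in detergent lysis buffer stained parasite DNA overnight.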

[6] = tested on: TAB165; test: as above; settings: P. falciparum in erythrocytes, SYBR Green DNA, 72 h; series mostly up to 28.7 µM
Summary of the method: as §2

[7] = tested on: W2; test: as above; settings: P. falciparum in erythrocytes, SYBR Green DNA, 72 h; series mostly up to 28.7 µM
Summary of the method: as §2

[8] = tested on: HEK293T; test: qHTS assay to identify novel small-molecules to repurpose for Merkel cell carcinoma treatment (AID 1296009); settings: MCC and control cell lines, CellTiter-Glo viability, 72 h; at 44.8 µM (top of the series) unless noted
Summary of the method: (§3)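 Cell viability measured by CellTiter-Glo following 72 hr compound treatment at 37 degree celsius, with NPC and MIPE libraries tested in 8- and 11-point concentration series.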

[9] = tested on: HaCat; test: Cytotoxic Profiling of Annotated Libraries Using Quantitative High-Throughput Screening (AID 1296008); settings: Five cell lines viability, CellTiter-Glo ATP luminescence, 48-72 h; max response: active compounds read low; also: potency is read from the fitted curve at half-maximal effect; as to max response: % is scaled to controls: 0 for no effect and ±100 for the full control effect
Summary of the method: as §1

[10] = tested on: HACAT; test: qHTS assay to identify novel small-molecules to repurpose for Merkel cell carcinoma treatment (AID 1296009); settings: MCC and control cell lines, CellTiter-Glo viability, 72 h; at 44.8 µM (top of the series) unless noted
Summary of the method: as §3
Also: nearly all actives have a fitted effect of over 60% in size.

OC[C@H]1O[C@@H](Oc2ccc(O)cc2)[C@H](O)[C@@H](O)[C@@H]1O
inactive: max response [1] -17% | max response [2] -74.1% | max response [3] 3.33% | max response [4] -45.3%

Cc1ncc(CO)c(C=O)c1O
inactive: Potency [5] | Potency [6] | Potency [7] | max response [1] -16.1% | max response [2] -65.4% | max response [3] 3.7% | max response [4] -38.1%

NC(=O)c1ccccc1O
inactive: Potency [5] | Potency [6] | Potency [7] | max response [1] 2.66% | outcome [2] | max response [3] 10.4% | max response [4] -3.05% | outcome [8]

O=C(c1ccc(F)cc1)C1CCN(CCn2c(=S)[nH]c3ccccc3c2=O)CC1
inactive: max response [1] -5.62% | max response [2] -98.9% | max response [3] 8.09% | max response [4] -46.6%
active: Potency [5] 3.98 µM | Potency [6] 5.01 µM | Potency [7] 2.39 µM

O=C(O)CCNC(=O)c1ccccc1
inactive: Potency [5] | Potency [6] | Potency [7] | max response [1] 4.33% | outcome [2] | max response [3] -6.01% | max response [4] 0.555% | outcome [8]

COc1cc(C)nc(-n2nc(C)cc2OC)n1
inactive: Potency [5] | Potency [6] | Potency [7] | max response [1] -9.05% | max response [2] -7.38% | max response [3] 4.41% | outcome [4]

C[C@@H](O)[C@H]1C(=O)N2C(C(=O)O)=C(S[C@@H]3CN[C@H](CNS(N)(=O)=O)C3)[C@H](C)[C@H]12
inactive: Potency [5] | Potency [6] | Potency [7] | max response [1] -1.21% | outcome [9] | max response [3] 7.85% | max response [4] 3.07% | outcome [10]

O=C(CCN1CCN2CCCC2C1)N1c2ccccc2Sc2ccc(Cl)cc21 (configuration not stated)
active: Potency [7] 3.01 µM
inactive: Potency [5] | max response [1] -7.08% | outcome [9] | max response [3] 7.31% | max response [4] 3.25% | outcome [10] inactive [at 17.4 µM]

CCCCCCCCCCC[C@@H](C[C@@H]1OC(=O)[C@H]1CCCCCC)OC(=O)[C@H](CC(C)C)NC=O
inactive: outcome [1] | outcome [9] | max response [3] -9.82% | max response [4] 1.98% | outcome [10]

CC(C)NCC(O)c1ccc2ccccc2c1 (configuration not stated)
inactive: max response [1] 3.16% | outcome [9] | max response [3] -2.59% | outcome [4] | outcome [10]
active: Potency [5] 4.47 µM | Potency [6] 10 µM | Potency [7] 1.9 µM

CCCCCCCCCCCCCCC[C@H](O)[C@@H](N)CO
inactive: max response [1] -2.05% | max response [9] -24.2% | max response [3] -4.68% | max response [4] -9.49%

CC(=O)OCC(=O)[C@H]1CC[C@H]2[C@@H]3CCC4=CC(=O)CC[C@]4(C)[C@H]3CC[C@]12C
inactive: Potency [5] | Potency [6] | max response [1] 1.7% | outcome [9] | max response [3] -19.8% | max response [4] 0.692% | outcome [10]

CCN(CC)CCNc1ccc(CO)c2sc3ccccc3c(=O)c12
active: Potency [5] 1.12 µM | Potency [6] 0.794 µM | Potency [7] 0.675 µM | Potency [1] 18.8 µM | Potency [2] 7.5 µM | Potency [4] 23.7 µM

CCCCC(CC)CN1CN(CC(CC)CCCC)CC(C)(N)C1 (configuration not stated)
inactive: max response [1] -21.5% | max response [9] -10.2% | max response [3] -12.3% | max response [4] -12.8%

COc1ccccc1N1CCN(CCCCNC(=O)c2ccc(-c3ccc(C(C)=O)cc3)cc2)CC1
inactive: Potency [5] | Potency [6] | Potency [7] | max response [1] -9.94% | outcome [9] | max response [3] -4.38% | max response [4] -11% | outcome [10]

COc1ccc(S(=O)(=O)N2c3ccc(Cl)cc3[C@@](O)(c3ccccc3Cl)[C@H]2C(=O)N2CCC[C@@H]2C(N)=O)cc1OC
inactive: max response [1] -16.1% | max response [9] -3.91% | max response [3] -5.62% | max response [4] 1.04%

O=C1OC(CN2CCOCC2)CN1/N=C/c1ccc([N+](=O)[O-])o1 (configuration not stated)
inactive: outcome [1] | max response [9] 2.11% | max response [3] 2.54% | max response [4] -5.18%

N/C(=N\N=C\c1ccc(Cl)cc1)N/N=C/c1ccc(Cl)cc1
active: Potency [6] 3.98 µM
inactive: outcome [1] | outcome [9] | max response [3] 13.1% | max response [4] -19% | outcome [10]
